proKLK7 act: proKLK7 zymogen activators, primary screen, biochemical, fluorescence intensity | purified proKLK7, EDANS-DABCYL substrate fluorescence; 100% is mature enzyme control, 0% vehicle | activation, % at 7 µM | Kallikrein-7 (Homo sapiens), P49862 | hit rate 0.9% among 370,000;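 active means activation above the mean of all tested compounds plus 3 SD, computed per campaign excluding outliers beyond control limits, cut at about 13% in these data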
Target sequence (P49862 whole entry, looked up): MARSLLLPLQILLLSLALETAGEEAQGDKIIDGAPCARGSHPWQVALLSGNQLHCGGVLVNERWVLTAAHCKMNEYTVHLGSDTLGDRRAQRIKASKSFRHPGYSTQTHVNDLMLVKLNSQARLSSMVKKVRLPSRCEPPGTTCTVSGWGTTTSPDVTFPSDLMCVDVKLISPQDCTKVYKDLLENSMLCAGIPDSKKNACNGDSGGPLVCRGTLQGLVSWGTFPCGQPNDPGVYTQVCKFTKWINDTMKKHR
rRNA inh HTS: reduced GFP signal of wild-type E. coli, primary screen, bacterial rRNA inhibitor project, GFP/RFP fluorescence, OD600, single point | E. coli WT GFP vs humanized-ribosome RFP mutants, 24 h; active compounds read low; DMSO median 0, no signal -100 | GFP signal change (wild-type ribosome), % (concentration not given with the values) | hit rate 1.6% among 350,000 | AID 720706, 2013;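 active means significant combined selectivity score with lowered wild-type GFP, culture density cut under 30%, mutant RFP and density less affected; inactive means any of these conditions unmet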
ADAM10 inh: human ADAM10 inhibitors, primary screen, biochemical, QFRET, HTS. recombinant ADAM10, EDANS/DABCYL FRET peptide cleavage, 3 h. inhibition, % at 7 µM. hit rate 0.62% among 370,000;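 active means inhibition above a per-campaign cutoff equal to the mean of compounds falling between control-based bounds plus 3 SD, cut at about 20% in these data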;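 further: 0% = DMSO wells while the 100% control is not disclosed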
ADAM17 inh: ADAM17 inhibitors, primary screen, biochemical, QFRET | recombinant ADAM17, EDANS/DABCYL FRET peptide cleavage | Disintegrin and metalloproteinase domain-containing protein 17 (Homo sapiens), P78536 | inhibition, % at 6.95 µM | AID 720648, 2013 | hit rate 0.83% among 370,000;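 active means inhibition above the mean of compounds lying between control limits plus 3 SD, set per campaign, cut at about 8.5% in these data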;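 further: 0% = DMSO-only wells as the low control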
FGF22 binding: binders of human FGF22 protein, primary screen, FGF22 synaptogenesis inhibitor project, biophysical, thermal shift, single point; Fibroblast growth factor 22 (Homo sapiens), Q9HCT0; recombinant FGF22 thermal shift, SYPRO orange fluorescence; percent of sucrose octasulfate shift, DMSO zero; activity (Tm shift, normalised), % at 9.99 µM; hit rate 1.5% among 340,000; AID 651658, 2012;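 active means mean Tm shift, scaled 0 neutral to 100 positive control, at about 1.3% or above, every replicate too, limit read from the data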
Target sequence (Q9HCT0 whole entry, looked up): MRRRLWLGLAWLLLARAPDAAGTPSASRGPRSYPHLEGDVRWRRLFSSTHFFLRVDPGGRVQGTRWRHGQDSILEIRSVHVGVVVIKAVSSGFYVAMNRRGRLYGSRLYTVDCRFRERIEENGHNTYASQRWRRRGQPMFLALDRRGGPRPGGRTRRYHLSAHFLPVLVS
KLK7 act conf: proKLK7 zymogen activators, confirmation, biochemical, fluorescence intensity, triplicate | shares compounds with proKLK7 act | purified proKLK7, EDANS-DABCYL substrate fluorescence; scaled: vehicle 0, mature enzyme 100 | activation, % at 7 µM | hit rate 68% among 3,200;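 active means activation, as change over the incubation, above the mean of all tested compounds plus 3 SD, cut at about 13% in these data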
EDANS interfere: EDANS-DABCYL substrate optical interference, artefact control for kallikrein-7 zymogen activator project, biochemical, fluorescence intensity, high throughput. shares compounds with proKLK7 act. activation, % at 7 µM. no enzyme, 4 h; solvent 0%, active enzyme control 100%. hit rate 80% among 3,200;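 active means activation above the all-compound mean plus 3 SD, ignoring values outside control-based bounds, cut at about 4.8% in these data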;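 further: value is the 4 h activation minus the activation read at time zero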
K7 EDANS ctr: optically interferes with EDANS-DABCYL fluorescence, kallikrein-7 activator counter-screen; shares compounds with proKLK7 act; EDANS-DABCYL peptide fluorescence interference, no enzyme; EC50, µM; hit rate 20% among 250; AID 720493;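 active means compounds that raise the fluorescence signal in this interference counterscreen, with EC50 at or below 10 µM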;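 further: intact quenched peptide substrate alone read at 355 nm excitation and 520 nm emission; signal is fluorescence gain from T0 to T4 after four hours at room temperature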
* marks the source's active call; other numbers are inactive results; i = inactive; . = not tested or not shown. Rows were chosen to be rich in hits. Some 3.8% of all compounds tested hit in one or more screens of this group.

SMILES | proKLK7 act | rRNA inh HTS | ADAM10 inh | ADAM17 inh | FGF22 binding | KLK7 act conf | EDANS interfere | others
C/C=C/c1ccc([C@H]2[C@@H](CO)N(S(C)(=O)=O)C23CN(C(=O)CC)C3)cc1 | . | 2 | . | . | 0 | . | .
C[C@@H]1CN([C@@H](C)CO)C(=O)c2cccc(NS(C)(=O)=O)c2O[C@@H]1CN(C)Cc1ccc(C(=O)Nc2ccccc2N)cc1 | . | 1 | . | . | 0 | . | .
CCN(CC)CCN1C(=O)c2ccccc2NC1c1cc(OC)c(OC)c(OC)c1 (stereo unspecified) | 99* | 4 | i | -452 | 0 | 14* | 18*
CCNC(=S)N1CCc2cc(OC)c(OC)cc2C1COc1ccccc1OC (stereo unspecified) | 58* | -14 | -387 | -129 | 0 | 30* | 36*
COCC(=O)N(C)[C@H]1C[C@H]2c3[nH]c4ccccc4c3CCN2C(=O)[C@H]1[C@H](C)O | 27* | . | i | -242 | 0 | 40* | 42*
CC(=O)Oc1ccc(-c2cc3c(OC(C)=O)cc(OC(C)=O)cc3oc2=O)cc1 | 80* | . | i | i | 0 | 63* | 72*
O=C(c1cc2c(s1)-c1ccccc1OC2)N1CCCC1 | 74* | -12 | i | i | 0 | 62* | 69*
Cc1[nH]n(-c2ccccc2)c(=O)c1C=Nc1cnc2ccccc2c1 | 46* | . | i | -214 | . | 21* | 22*
O=C(C1CCCC1)N1CC2(C1)[C@@H](c1ccccc1)[C@H](CO)N2C(=O)CC1CC1 | . | 4 | . | . | . | . | .
O=C(Cc1ccccc1)N1CC(=O)N2[C@H](C1)[C@@H](c1ccc(-c3ccccc3)cc1)[C@@H]2CO | . | -40 | . | . | . | . | .
CC(=O)Nc1ccc2c3c(cccc13)C(=O)N(c1ccccc1)C2=O | 59* | -1 | i | i | 0 | 65* | 71*
O=C(NCC(=O)N(CC1CCCO1)C(C(=O)NC1CCCCC1)c1ccccc1)c1cccs1 (stereo unspecified) | 0 | 7 | -5 | -3 | 0 | . | .
CCN(CC)Cc1c(O)ccc2c(=O)c(Oc3ccccc3OC)c(C)oc12 | 89* | 4 | i | i | 0 | 65* | 69*
O=C(C[C@@H]1C=C[C@@H](NC(=O)Cc2ccccn2)[C@H](CO)O1)NCCCN1CCOCC1 | . | 2 | . | . | 0 | . | .
CSc1ccccc1-c1cnc2cccnn12 | 7 | 9 | -125 | -32 | 0 | . | .
COc1ccccc1NC(=O)C(=O)N/N=C(\C)CC(=O)Nc1ccc(OCc2ccccc2)cc1 | 0 | . | 4 | 3 | . | . | .
CCCNC(=S)Nc1ccc(Cl)cc1C | 0 | . | 6 | 0 | . | . | .
CC1(C)CC(=O)C2=C(C1)OC(N)=C(C#N)C2c1ccccc1[N+](=O)[O-] (stereo unspecified) | 17* | 14 | -142 | -56 | 0 | 12 | 13*
O=C(Nc1ccccc1)Nc1nc(-c2ccccc2)cs1 | 0 | 5 | 1 | -1 | 0 | . | .
COc1ccc(C2C3=C(CCCC3=O)N(CC(=O)O)C3=C2C(=O)CCC3)cc1Cl | 27* | 10 | i | i | 0 | 26* | 34*
C[C@@H]1CN([C@H](C)CO)C(=O)c2cc(NS(=O)(=O)c3cn(C)cn3)ccc2O[C@@H](C)CCCCO[C@@H]1CN(C)C(=O)c1ccncc1 | . | 4 | . | . | 0 | . | .
CCc1cc(=O)oc2cc(OC(=O)CN3C(=O)NC4(CCCC4)C3=O)ccc12 | 97* | 9 | i | i | 0 | 60* | 68*
C[C@H]1CN([C@@H](C)CO)C(=O)Cc2cc(NC(=O)Nc3ccc4c(c3)OCO4)ccc2O[C@@H]1CN(C)Cc1ccc(-c2ccccc2)cc1 | . | 4 | . | . | 0 | . | .
